Measured values: PubChem BioAssay (Tox21)
Results filed as inconclusive are left out. Calls of active or inactive are those of the source. Unless noted, calls follow the shape of the full dose curve.

Tests used:
[1] = qHTS assay to identify small molecule agonists of the NFkB signaling pathway - cell viability counter screen (AID 1159515); also: series mostly up to about 61 µM; nearly all actives have a fitted effect of over 55% in size
Method in brief: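 Plate 2,000 NFkB-bla ME-180 cells/well; incubate overnight. Add compounds, 5 hr at 37 C. Add FRET substrate, 1.5 hr RT. Add CellTiter-Glo, 30 min RT; read luminescence.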

[2] = qHTS assay to identify small molecule agonists of the endoplasmic reticulum stress response signaling pathway (AID 1159516; active = well fitted activation curve with a large enough effect in the signal ratio in the repeat runs, not every such curve was filed as active; the % refers to the signal ratio)
Method in brief: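 Beta-lactamase expression from the ER stress response element in HeLa reporter cells is quantified with the LiveBLAzer B/G FRET substrate, read at 405 nm excitation after 2 hr at room temperature, following 5 hr compound treatment at 37 C.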

[3] = qHTS assay to identify small molecule agonists of the endoplasmic reticulum stress response signaling pathway - cell viability counter screen (AID 1159517); also: series mostly up to about 61 µM; nearly all actives have a fitted effect of over 50% in size
Method in brief: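 Cpd-treated ESRE-bla HeLa (5 hr, 37 C) → LiveBLAzer 2 hr RT → CellTiter-Glo 30 min RT → luminescence.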

[4] = molecular target: Nuclear receptor ROR-gamma (Homo sapiens) (UniProt P51449); experiment: qHTS assay to identify small molecule antagonists of the retinoid-related orphan receptor gamma (ROR-gamma) signaling pathway (AID 1159521; active = well fitted curve in the direction sought with a large enough effect in the repeat runs; an effect the other way counts as inactive or inconclusive;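 also: CHO cells with doxycycline inducible ROR-gamma driving an RORE luciferase reporter; top concentration of the series differs between compounds; nearly all actives have a fitted effect of over 50% in size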)
Method in brief: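 Test compounds were applied to Tet-on RORγ CHO cells 2 h ahead of doxycycline hyclate (1 uM final). Luciferase reporter activity was quantified by luminescence after 16 h at 37 C and 5% CO2.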

[5] = qHTS assay to identify small molecule agonists of the AP-1 signaling pathway - cell viability counter screen (AID 1159525); also: nearly all actives have a fitted effect of over 55% in size
Method in brief: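 Each titration point was normalised to DMSO and tetra n-octyl ammonium bromide controls. The read was Cell Titer Glo luminescence after 30 min at RT, following 5 h compound exposure of ME-180 AP-1-bla cells at 37 °C.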

[6] = qHTS assay to identify small molecule agonists of the AP-1 signaling pathway (AID 1159526)
[7] = molecular target: Retinoic acid receptor RXR-alpha (Homo sapiens) (UniProt P19793); experiment: qHTS assay to identify small molecule agonists of the RXR signaling pathway (AID 1159527); also: nearly all actives have a fitted effect of over 35% in size
Method in brief: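 Using 9-cis retinoic acid as the reference agonist, chemicals were tested in HEK 293T cells […] for 16 hr; substrate loading lasted 2 hr at room temperature.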

[8] = qHTS assay to identify small molecule agonists of the RXR signaling pathway - cell viability counter screen (AID 1159529; active = well fitted curve in the direction sought with a large enough effect in the repeat runs; an effect the other way counts as inactive or inconclusive; also: series mostly up to about 77 µM; nearly all actives have a fitted effect of over 50% in size)
Method in brief: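 Compounds dissolved in DMSO were pinned onto HEK 293T cells carrying a beta-lactamase reporter under RXR-alpha control and incubated 16 hr. Cytotoxicity was then quantified by CellTiter-Glo luminescence.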

[9] = qHTS assay to identify small molecule antagonists of the vitamin D receptor (VDR) signaling pathway - cell viability counter screen (AID 743225; active = well fitted curve in the direction sought with a large enough effect in the repeat runs; an effect the other way counts as inactive or inconclusive; also: nearly all actives have a fitted effect of over 50% in size)
Method in brief: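 Compounds were pinned onto VDR-bla HEK 293T cells together with 1-alpha,25-dihydroxyvitamin D3 at 3 nM final. After 16 h at 37C and 5% CO2 plus the reporter readout, cell viability was measured by CellTiter-Glo luminescence (30 min, room temperature).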

[10] = qHTS assay to identify small molecule antagonists of the retinoid-related orphan receptor gamma (ROR-gamma) signaling pathway - cell viability counter screen (AID 1159520; active = well fitted curve in the direction sought with a large enough effect in the repeat runs; an effect the other way counts as inactive or inconclusive; also: nearly all actives have a fitted effect of over 50% in size)
Method in brief: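 Tet-on ROR gamma CHO cells (1,000/well) were plated 4 hr, given compounds in DMSO for 2 hr at 37 C, then induced with 1 uM final doxycycline for 16 hr. Viability was read as ATP by CellTiter-Glo luminescence after 30 min.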

Measured: Potency

Retinoic acid receptor RXR-alpha (Homo sapiens), sequence (P19793 whole entry, looked up): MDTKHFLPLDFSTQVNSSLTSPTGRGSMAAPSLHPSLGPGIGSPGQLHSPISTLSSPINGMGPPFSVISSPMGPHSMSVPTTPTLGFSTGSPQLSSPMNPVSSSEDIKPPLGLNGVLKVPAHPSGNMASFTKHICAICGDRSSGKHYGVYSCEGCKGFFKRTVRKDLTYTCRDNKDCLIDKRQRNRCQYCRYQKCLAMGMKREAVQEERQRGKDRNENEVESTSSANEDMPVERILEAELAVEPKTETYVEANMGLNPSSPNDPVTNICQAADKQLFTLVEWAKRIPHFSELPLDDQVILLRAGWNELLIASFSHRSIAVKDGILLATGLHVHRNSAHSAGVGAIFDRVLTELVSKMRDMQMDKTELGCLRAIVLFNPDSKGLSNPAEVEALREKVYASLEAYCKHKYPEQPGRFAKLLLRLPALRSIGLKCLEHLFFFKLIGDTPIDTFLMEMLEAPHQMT

CC12CCC(C(=O)C1=O)C2(C)C (configuration not stated)
not listed: [9] | [10]
inactive: all other assays above

Cc1onc(-c2c(Cl)cccc2Cl)c1C(=O)Cl
not listed: [4] | [7] | [10]
inactive: all other assays above

CCOCC(C)O (configuration not stated)
not listed: [9] | [10]
inactive: all other assays above

CCC1C(=O)OCC1Cc1cncn1C (configuration not stated)
not listed: [4] | [7]
inactive: all other assays above

O=S(=O)(O)c1cccc(S(=O)(=O)O)c1
not listed: [4]
inactive: all other assays above

CCCc1ncc(C[n+]2ccccc2C)c(N)n1
not listed: [10]
inactive: all other assays above

CN(C)[C@@H]1C(=O)C(C(=O)NCN2CCCC2)=C(O)[C@@]2(O)C(=O)C3=C(O)c4c(O)cccc4[C@@](C)(O)C3C[C@@H]12 (some centres not stated)
not listed: [10]
inactive: all other assays above

CC(C)C(=O)OC(=O)C(C)C
not listed: [7] | [10]
inactive: all other assays above

CO[C@@]1(NC(=O)CSC[C@@H](N)C(=O)O)C(=O)N2C(C(=O)O)=C(CSc3nnnn3C)CS[C@@H]21
not listed: [4] | [9] | [10]
inactive: all other assays above

NC(CCC(=O)O)C(=O)O (configuration not stated)
not listed: [10]
inactive: all other assays above

N[C@@H](CCC(=O)O)C(=O)O
not listed: [4]
inactive: all other assays above

Cc1nc(C2CCCCC2)c(-c2ccc(S(N)(=O)=O)c(F)c2)o1
not listed: [5] | [7] | [10]
inactive: all other assays above

C[C@H]1C[C@H]2[C@@H]3CCC4=CC(=O)C=C[C@]4(C)[C@H]3C(=O)C[C@]2(C)[C@@]1(O)C(=O)CO
not listed: [10]
inactive: all other assays above

CCC(C)(CN(C)C)OC(=O)c1ccccc1 (configuration not stated)
not listed: [5] | [10]
inactive: all other assays above

O=C(O)c1cn(C2CC2)c2cc(N3CCNCC3)c(F)cc2c1=O
not listed: [8] | [9] | [10]
inactive: all other assays above

CC/C=C\CCOC(C)OCC (configuration not stated)
inactive: [9] | [1] | [2] | [3] | [10] | [6]

COc1cccc(OC)c1C(=O)N[C@@H]1C(=O)N2[C@@H]1SC(C)(C)[C@@H]2C(=O)O
not listed: [4] | [5]
inactive: all other assays above

C1CCC2=NCCCN2CC1
inactive: [1] | [2] | [3] | [5] | [6] | [8]

O=C(O)CNC(=O)c1ccc(CO)o1
not listed: [8] | [10]
inactive: all other assays above

C=CCCC(=O)O
not listed: [10]
inactive: all other assays above

O=C(c1ccccc1)C1(O)CCCCC1
not listed: [10]
inactive: all other assays above

Nc1ccn([C@@H]2O[C@H](CO)[C@@H](O)C2(F)F)c(=O)n1
not listed: [4] | [8] | [10]
inactive: all other assays above

CO[C@@]1(NC(=O)C(C(=O)O)c2ccc(O)cc2)C(=O)N2C(C(=O)O)=C(CSc3nnnn3C)CO[C@@H]21 (some centres not stated)
not listed: [10]
inactive: all other assays above

CCCC(C)C(=O)OCC (configuration not stated)
not listed: [5] | [9] | [10]
inactive: all other assays above

c1coc(CNc2ncnc3nc[nH]c23)c1
not listed: [4]
inactive: all other assays above

C=COC(=O)C(C)(CC)CCC(C)C (configuration not stated)
not listed: [8] | [10]
inactive: all other assays above

Cc1coc2ccccc2c1=O
not listed: [4]
inactive: all other assays above
